Records with an inconclusive call do not appear. The source made the active and inactive calls. Unless noted, calls come from the whole dose curve; as a rule, active = well fitted curve in the direction sought with a large enough effect in the repeat runs; inconclusive = weak or mixed curves; inactive = no such curve, though single readings can be large; an effect the other way counts as inactive or inconclusive.
Experiments:
[1] = qHTS assay to test for compound auto fluorescence at 535 nm (green) in HEK293 cells (AID 720680)
[2] = qHTS assay to test for compound auto fluorescence at 460 nm (blue) in HEK293 cell free culture (AID 720681)
Summary of the method: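 Blue fluorescence (Ex 405/Em 460 nm, triamterene-equivalent) was read immediately after pin transfer of compound or DMSO into medium (DMEM, 10% FBS) without cells.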

[3] = qHTS assay to test for compound auto fluorescence at 535 nm (green) in HEK293 cell free culture (AID 720682)
Summary of the method: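 Cell-free medium (DMEM, 10% FBS) receives compound or DMSO by pintool. Plate read directly at Ex 485/Em 535 nm. Signal converted to fluorescein equivalency.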

[4] = qHTS assay to test for compound auto fluorescence at 590 nm (red) in HEK293 cell free culture (AID 720683)
Summary of the method: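 Red-channel autofluorescence of compounds in culture medium (DMEM, 10% FBS), no cells, measured at 540/590 nm. Rose Bengal sodium is the reference fluorophore for equivalence.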

[5] = qHTS assay to test for compound auto fluorescence at 590 nm (red) in HepG2 cell free culture (AID 720684)
Summary of the method: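 No cells present: MEM + 10% FBS only. Compound pinned in, red label read (540/590 nm). Activity = fluorescence equivalent to Rose Bengal sodium.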

[6] = qHTS assay to test for compound auto fluorescence at 460 nm (blue) in HepG2 cell free culture (AID 720685)
Summary of the method: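 Cell-free plates of MEM plus 10% FBS received 23 nL compound or DMSO vehicle; blue-channel (405/460 nm) intensity scored against triamterene as reference fluorophore.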

[7] = qHTS assay to test for compound auto fluorescence at 535 nm (green) in HepG2 cell free culture (AID 720686)
[8] = qHTS assay to test for compound auto fluorescence at 460 nm (blue) in HepG2 cells (AID 720687)
Summary of the method: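 Blue-channel autofluorescence (Ex/Em 405/460 nm, triamterene-equivalent) was measured after 1 hr compound exposure at 37 C, 5% CO2. Cells were HepG2, plated overnight at 37 C in MEM plus 10% FBS.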

[9] = target: Glucocorticoid receptor (Homo sapiens) (UniProt P04150); experiment: qHTS assay to identify small molecule agonists of the glucocorticoid receptor (GR) signaling pathway (AID 720691; active = well fitted activation curve with a large enough effect in the signal ratio in the repeat runs, not every such curve was filed as active; the % refers to the signal ratio)
Summary of the method: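 Cells: GR-bla HeLa, endogenous GR with stably integrated GRE-beta-lactamase reporter. Treatment 18 h, 37 C, compounds delivered in DMSO. Detection via LiveBLAzer B/G FRET substrate, 2 h RT, fluorescence intensity.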

[10] = target: Glucocorticoid receptor (Homo sapiens) (UniProt P04150); experiment: qHTS assay to identify small molecule antagonists of the glucocorticoid receptor (GR) signaling pathway (AID 720692; active = well fitted inhibition curve with a large enough effect in the signal ratio in the repeat runs, not every such curve was filed as active; the % refers to the signal ratio; note: potency is the fitted concentration of half-maximal effect)
Summary of the method: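 Quantitative HTS in antagonist format: HeLa cells expressing endogenous GR and a stably integrated GRE-bla reporter, stimulated with 5 nM dexamethasone (final) alongside test compounds for 18 h.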

[11] = qHTS assay to identify small molecule antagonists of the glucocorticoid receptor (GR) signaling pathway - cell viability counter screen (AID 720693); note: nearly all actives have a fitted effect of over 55% in size
[12] = qHTS assay for identifying genotoxic compounds that show differential cytotoxicity against isogenic chicken DT40 cell lines with known DNA damage response pathways - wild type cell line (AID 743012); note: nearly all actives have a fitted effect of over 60% in size; note: potency is the fitted concentration of half-maximal effect
Summary of the method: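 Luminescent ATP viability signal (CellTiter-Glo, 30 min RT) recorded after wild type DT40 cells were incubated with compounds for 40 h at 37 C/5% CO2.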

[13] = qHTS assay for identifying genotoxic compounds that show differential cytotoxicity against isogenic chicken DT40 cell lines with known DNA damage response pathways - Rev3 mutant cell line (AID 743014); note: nearly all actives have a fitted effect of over 55% in size; note: potency is the fitted concentration of half-maximal effect
[14] = qHTS assay to identify small molecule antagonists of the androgen receptor (AR) signaling pathway - cell viability counter screen (AID 743033; note: nearly all actives have a fitted effect of over 45% in size; note: potency is the fitted concentration of half-maximal effect)
[15] = qHTS assay to identify small molecule antagonists of the androgen receptor (AR) signaling pathway using the MDA cell line - cell viability counter screen (AID 743041; note: nearly all actives have a fitted effect of over 45% in size)
Summary of the method: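 Using the breast carcinoma line MDA-kb2 AR-luc, test chemicals were co-incubated with R1881 for 16 h; CellTiter-Fluor reagent, added at 15.5 h, provided a fluorescence measure of live cells.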

[16] = qHTS assay for identifying genotoxic compounds that show differential cytotoxicity against isogenic chicken DT40 cell lines with known DNA damage response pathways - Rad54/Ku70 mutant cell line (AID 743015); note: nearly all actives have a fitted effect of over 60% in size; note: potency is the fitted concentration of half-maximal effect
[17] = target: Androgen receptor (Homo sapiens) (UniProt P10275); experiment: qHTS assay to identify small molecule agonists of the androgen receptor (AR) signaling pathway using the MDA cell line (AID 743040; note: nearly all actives have a fitted effect of over 20% in size)
Summary of the method: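 Stable MMTV-luciferase reporter in MDA-kb2 cells; note the promoter carries GR as well as AR response elements. 16 h compound treatment, 37C, 0% CO2; ONE-Glo luminescence endpoint.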

[18] = target: Androgen receptor (Homo sapiens) (UniProt P10275); experiment: qHTS assay to identify small molecule antagonists of the androgen receptor (AR) signaling pathway using the MDA cell line (AID 743042; note: nearly all actives have a fitted effect of over 55% in size)
Summary of the method: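 Antagonist mode: compounds plus R1881 agonist added to MDA-kb2 AR-luc cells, incubated 16 h at 37C. Luciferase reporter luminescence quantified, with multiplexed CellTiter-Fluor readout for cell viability.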

[19] = target: Androgen receptor (Homo sapiens) (UniProt P10275); experiment: qHTS assay to identify small molecule antagonists of the androgen receptor (AR) signaling pathway (AID 743035; active = well fitted inhibition curve with a large enough effect in the signal ratio in the repeat runs, not every such curve was filed as active; the % refers to the signal ratio)
Summary of the method: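 Quantitative HTS of the Tox21 10K library used HEK293 AR-UAS-bla cells stimulated with R1881 alongside compound for 16 h at 37C, followed by beta-lactamase FRET detection (LiveBLAzer B/G, 2 h, RT).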

[20] = target: Androgen receptor (Homo sapiens) (UniProt P10275); experiment: qHTS assay to identify small molecule agonists of the androgen receptor (AR) signaling pathway (AID 743036; active = well fitted activation curve with a large enough effect in the signal ratio in the repeat runs, with a control signal flat, not every such curve was filed as active; the % refers to the signal ratio)
Summary of the method: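 AR-bla HEK293 cells, 2,000/well; 4 h preincubation 37C/5% CO2; compound (DMSO) 16 h at 37C; LiveBLAzer B/G FRET substrate 2 h RT; fluorescence intensity read-out.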
% is set by controls: 0 for no effect and ±100 for the full control effect.

Sequence of Androgen receptor (Homo sapiens) (P10275 whole entry, looked up): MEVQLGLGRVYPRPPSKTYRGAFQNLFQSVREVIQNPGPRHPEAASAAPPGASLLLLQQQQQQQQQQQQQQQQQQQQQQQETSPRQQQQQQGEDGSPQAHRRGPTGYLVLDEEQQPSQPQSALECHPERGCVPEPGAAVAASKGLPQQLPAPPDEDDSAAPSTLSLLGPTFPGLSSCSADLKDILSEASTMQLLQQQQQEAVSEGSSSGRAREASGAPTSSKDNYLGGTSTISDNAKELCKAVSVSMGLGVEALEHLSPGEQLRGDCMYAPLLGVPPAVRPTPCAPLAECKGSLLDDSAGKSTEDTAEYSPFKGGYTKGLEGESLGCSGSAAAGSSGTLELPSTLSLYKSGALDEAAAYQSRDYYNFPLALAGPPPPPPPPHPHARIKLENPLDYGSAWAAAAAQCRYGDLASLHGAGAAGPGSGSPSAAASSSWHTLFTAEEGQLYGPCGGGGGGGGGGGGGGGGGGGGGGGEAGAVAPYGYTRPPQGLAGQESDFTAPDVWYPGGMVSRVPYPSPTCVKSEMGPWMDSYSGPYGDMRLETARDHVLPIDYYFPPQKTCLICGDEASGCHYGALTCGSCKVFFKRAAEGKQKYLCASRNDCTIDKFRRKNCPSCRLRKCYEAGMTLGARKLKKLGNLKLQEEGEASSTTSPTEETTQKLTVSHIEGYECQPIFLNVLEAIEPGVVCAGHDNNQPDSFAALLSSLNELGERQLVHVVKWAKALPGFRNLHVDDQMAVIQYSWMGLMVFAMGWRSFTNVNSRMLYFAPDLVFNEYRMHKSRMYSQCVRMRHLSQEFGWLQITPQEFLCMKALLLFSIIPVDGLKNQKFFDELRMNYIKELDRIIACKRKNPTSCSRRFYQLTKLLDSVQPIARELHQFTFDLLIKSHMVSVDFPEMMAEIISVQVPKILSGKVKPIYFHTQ
Sequence of Glucocorticoid receptor (Homo sapiens) (P04150 whole entry, looked up): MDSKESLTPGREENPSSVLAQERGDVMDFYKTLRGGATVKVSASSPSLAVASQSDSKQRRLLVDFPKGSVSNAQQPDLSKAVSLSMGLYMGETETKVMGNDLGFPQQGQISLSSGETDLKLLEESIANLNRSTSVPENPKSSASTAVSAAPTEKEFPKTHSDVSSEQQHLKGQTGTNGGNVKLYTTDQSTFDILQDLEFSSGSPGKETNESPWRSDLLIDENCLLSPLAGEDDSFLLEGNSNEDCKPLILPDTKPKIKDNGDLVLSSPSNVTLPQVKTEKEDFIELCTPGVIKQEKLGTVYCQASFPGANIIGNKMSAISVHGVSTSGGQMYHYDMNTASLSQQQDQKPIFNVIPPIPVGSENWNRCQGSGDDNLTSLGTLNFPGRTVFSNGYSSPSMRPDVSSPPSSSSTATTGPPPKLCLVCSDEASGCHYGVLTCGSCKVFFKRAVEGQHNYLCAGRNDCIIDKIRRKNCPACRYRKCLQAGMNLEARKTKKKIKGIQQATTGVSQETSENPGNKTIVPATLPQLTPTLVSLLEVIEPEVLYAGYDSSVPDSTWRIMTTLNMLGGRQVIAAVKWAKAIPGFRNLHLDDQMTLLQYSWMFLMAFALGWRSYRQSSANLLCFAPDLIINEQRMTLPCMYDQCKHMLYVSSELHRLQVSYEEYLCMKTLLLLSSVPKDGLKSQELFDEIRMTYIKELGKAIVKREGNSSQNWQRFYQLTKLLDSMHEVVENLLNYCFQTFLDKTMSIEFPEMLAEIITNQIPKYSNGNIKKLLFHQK

O=C(O)C[C@H](NC(=O)OCc1ccccc1)C(=O)O
inactive: outcome [1] | Potency [2] | outcome [3] | outcome [4] | outcome [5] | Potency [6] | outcome [7] | Potency [8] | Potency [9] | Potency [10] | Potency [11] | Potency [12] | Potency [13] | Potency [14] | Potency [15]

Oc1cccc(O)c1O
active: Potency [12] 26.6 µM | Potency [13] 48.1 µM
inactive: outcome [1] | Potency [2] | outcome [3] | outcome [4] | outcome [5] | Potency [6] | outcome [7] | Potency [8] | Potency [9] | Potency [10] | Potency [11] | Potency [14] | Potency [15]

CCOc1ccccc1O[C@H](c1ccccc1)[C@H]1CNCCO1
inactive: outcome [1] | Potency [2] | outcome [3] | outcome [4] | outcome [5] | Potency [6] | outcome [7] | Potency [8] | Potency [9] | Potency [10] | Potency [11] | Potency [14] | Potency [15]
active: Potency [12] 29.8 µM | Potency [13] 26.6 µM | Potency [16] 13.3 µM

OCCN1CCN(CCCN2c3ccccc3Sc3ccc(Cl)cc32)CC1
inactive: fluorescence, % of fluorescein [1] -0.0167% [at 18.6 µM] | fluorescence, % of fluorescent control [2] -0.0053% [at 18.6 µM] | activity change [3] -0.0092% [at 18.6 µM] | fluorescence, % of fluorescent control [4] 0.0511% [at 18.6 µM] | fluorescence, % of Rose Bengal [5] -0.146% [at 18.6 µM] | fluorescence, % of fluorescent control [6] 0.0187% [at 18.6 µM] | fluorescence, % of fluorescein control [7] 0.137% [at 18.6 µM] | fluorescence, % of fluorescent control [8] 0.0774% [at 18.6 µM] | Potency [9] | Potency [10] | Potency [11] | Potency [15]
active: Potency [12] 3.59 µM | Potency [13] 2.85 µM | Potency [16] 4.52 µM | Potency [14] 4.56 µM

COc1ccccc1N1CCN(CCCCNC(=O)c2ccc(-c3ccc(C(C)=O)cc3)cc2)CC1
inactive: outcome [1] | Potency [2] | outcome [3] | outcome [4] | outcome [5] | Potency [6] | outcome [7] | Potency [8] | Potency [9] | Potency [10] | Potency [11] | Potency [12] | Potency [13] | Potency [16] | Potency [14]

CCCCCCCCCI
inactive: outcome [1] | Potency [2] | outcome [3] | outcome [4] | outcome [5] | Potency [6] | outcome [7] | Potency [8] | Potency [9] | Potency [10] | Potency [11] | Potency [12] | Potency [13] | Potency [16] | Potency [14] | Potency [15]

CC(C)(O)c1ccc(CNC(=O)c2cccnc2Oc2ccc3nonc3c2)cc1
inactive: outcome [1] | Potency [2] | outcome [3] | outcome [4] | outcome [5] | Potency [6] | outcome [7] | Potency [8] | Potency [9] | Potency [10] | Potency [11] | Potency [15]
active: Potency [12] 61.1 µM | Potency [13] 68.6 µM

c1ccc2c(c1)CCc1ccccc1N2
inactive: outcome [1] | Potency [2] | outcome [3] | outcome [4] | outcome [5] | Potency [6] | outcome [7] | Potency [8] | Potency [11] | Potency [12]

CN1C(=O)c2ccccc2C1=O
inactive: outcome [1] | Potency [2] | outcome [3] | outcome [4] | outcome [5] | Potency [6] | outcome [7] | Potency [8] | Potency [9] | Potency [11]
active: Potency [13] 68.6 µM

C/C=C/C=C/C=O
inactive: outcome [1] | Potency [2] | outcome [3] | outcome [4] | outcome [5] | Potency [6] | outcome [7] | Potency [8] | Potency [9] | Potency [14] | outcome [17] | Potency [15] | Potency [18]
active: Potency [13] 54.1 µM

CC(=O)N/N=C/c1ccc([N+](=O)[O-])o1
active: Potency [12] 11.9 µM | Potency [13] 10.6 µM
inactive: outcome [1] | Potency [2] | outcome [3] | outcome [4] | outcome [5] | Potency [6] | outcome [7] | Potency [8] | Potency [9] | Potency [14] | Potency [15]

CCCCCCCCOc1ccc(C(=O)O)cc1
inactive: outcome [1] | Potency [2] | outcome [3] | outcome [4] | outcome [5] | Potency [6] | outcome [7] | Potency [8] | Potency [9] | Potency [12] | Potency [13] | Potency [16] | Potency [14] | Potency [15]

CC(=O)c1ccc([N+](=O)[O-])cc1
inactive: outcome [1] | Potency [2] | outcome [3] | outcome [4] | outcome [5] | Potency [6] | outcome [7] | Potency [8] | Potency [9] | Potency [11] | Potency [12] | Potency [13] | Potency [16] | Potency [14] | Potency [15]

CCOc1ccc(Cc2nccc3cc(OCC)c(OCC)cc23)cc1OCC
active: Potency [12] 4.03 µM | Potency [13] 5.07 µM | Potency [16] 5.07 µM
inactive: fluorescence, % of fluorescein [1] -0.066% [at 18.6 µM] | fluorescence, % of fluorescent control [2] 0.019% [at 18.6 µM] | activity change [3] 0.0026% [at 18.6 µM] | fluorescence, % of fluorescent control [4] 0.116% [at 18.6 µM] | fluorescence, % of Rose Bengal [5] 0.0721% [at 18.6 µM] | fluorescence, % of fluorescent control [6] -0.0254% [at 18.6 µM] | fluorescence, % of fluorescein control [7] 0.0297% [at 18.6 µM] | fluorescence, % of fluorescent control [8] -0.0004% [at 18.6 µM] | Potency [9] | Potency [11] | Potency [19] | outcome [20] | outcome [17] | Potency [15]

CC(C)COCC(CN(Cc1ccccc1)c1ccccc1)N1CCCC1 (stereo not given)
inactive: outcome [1] | Potency [2] | outcome [3] | outcome [4] | outcome [5] | Potency [6] | outcome [7] | Potency [8] | Potency [9] | Potency [11] | Potency [14] | Potency [15]
active: Potency [12] 5.31 µM | Potency [13] 8.41 µM

Nc1nnc(-c2ccc([N+](=O)[O-])o2)o1
active: Potency [12] 24.3 µM | Potency [13] 19.3 µM | Potency [16] 19.3 µM
inactive: outcome [1] | Potency [2] | outcome [3] | outcome [4] | outcome [5] | Potency [6] | outcome [7] | Potency [8] | Potency [9] | Potency [11]

COC(=O)C1=C(C)NC(C)=C(C(=O)O[C@@H]2CCCN(Cc3ccccc3)C2)[C@@H]1c1cccc([N+](=O)[O-])c1
inactive: outcome [1] | Potency [2] | outcome [3] | outcome [4] | outcome [5] | Potency [6] | outcome [7] | Potency [8]
active: Potency [10] 10.7 µM | Potency [12] 13.3 µM | Potency [13] 21.1 µM | Potency [16] 13.3 µM

Source: PubChem BioAssay (Tox21)
